# Experimental data published in the supplement of paper PMC9254222.
# Over roughly 1,100 compounds, “Wnt reporter firefly/Renilla luciferase ratio relative to plate median” has its median near 1.1; the highest 2% begin near 1.6. The list comes from a sample in which the highest values are over-represented; it also holds similar structures and randomly drawn compounds.
# Test system: HEK293T (UBE3A T485A transfected, BAR Wnt reporter)
# Test: Wnt reporter firefly/Renilla luciferase ratio relative to plate median (fold (linear ratio)); higher = more Wnt/beta-catenin reporter activation
# Settings: 24 h
# Method in brief: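 HEK293T cells carrying a transfected BAR firefly luciferase Wnt reporter, TK-Renilla and an expression plasmid were exposed to chemicals at 0.01–100 uM for 24 h, with dosing four hours after transfection. Readout used Dual-Glo luciferase. The firefly/Renilla ratio defined Wnt activity and raw Renilla defined cell health, each median-centred per plate. Figures are means of four biological replicates.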
Compound,Wnt reporter firefly/Renilla luciferase ratio (concentration: 0.01 uM),Wnt reporter firefly/Renilla luciferase ratio (concentration: 0.1 uM),Wnt reporter firefly/Renilla luciferase ratio (concentration: 1 uM),Wnt reporter firefly/Renilla luciferase ratio (concentration: 10 uM),Wnt reporter firefly/Renilla luciferase ratio (concentration: 100 uM)
"CC(C)C(=O)OCC(C)(C)C(OC(=O)C(C)C)C(C)C (stereo not given) [2,2,4-Trimethyl-1,3-pentanediol diisobutyrate]",–,0.92,0.885,1.15,1.64
CCNc1cccc(C)c1 [N-Ethyl-3-methylaniline],–,0.98,1.05,1.05,1.54
CS(=O)(=O)O.Cc1nccn1-c1ccc(Sc2cccc(C3(C(N)=O)CCOCC3)c2)cc1,–,1.01,0.73,0.387,0.282
CN1C(=O)CC[C@H]1c1cccnc1 [Cotinine],–,0.928,0.981,1.03,1.13
CCCCCCCCCCCCc1ccccc1S(=O)(=O)O [Dodecylbenzenesulfonic acid],–,1.14,1.13,1.2,1.04
CC(C)CCCCCCOC(=O)c1ccc(C(=O)OCCCCCCC(C)C)c(C(=O)OCCCCCCC(C)C)c1 [Triisononyl trimellitate],–,1.08,0.919,1.18,1.34
O=C(NS(=O)(=O)/C=C/c1cccs1)c1ccc(F)cc1Br,–,1.13,1.12,0.456,0.251
"CC(C)(C)c1cc(O)c(C(C)(C)C)cc1O [2,5-Di-tert-butylbenzene-1,4-diol]",–,1.14,0.988,1.13,–
CCCCCCCCCCCC[N+](C)(C)C.[Cl-] [Dodecyltrimethylammonium chloride],–,1.41,1.1,0.377,–
CC(C)c1cccc(C(C)C)c1N1C(=O)c2ccc(O)cc2C1=O,–,1.19,1.17,0.259,–
CCOC(=O)COc1ccc2c(c1)CC(NCC(O)c1cccc(Cl)c1)CC2.Cl (stereo not given),–,1.06,1.18,1.15,1.19
C#C[C@]1(O)CC[C@H]2[C@@H]3CCC4=CC(=O)CC[C@@H]4[C@H]3CC[C@@]21CC [Norgestrel],–,0.82,1.09,1.07,1.36
CC(C(C)N1CC(=O)NC(=O)C1)N1CC(=O)NC(=O)C1 (stereo not given),1.31,1.88,1.23,1.33,1.53
O=C(O)c1cn(C2CC2)c2cc(N3CCNCC3)c(F)cc2c1=O [Ciprofloxacin],0.979,0.853,1.01,0.882,1.74
CC[C@@H]1C[C@H](N(Cc2cc(C(F)(F)F)cc(C(F)(F)F)c2)C(C)=O)c2cc(C(F)(F)F)ccc2N1C(=O)OC(C)C,–,0.973,1.26,1.2,1.01
"CC(C)(C)c1cccc(C(C)(C)C)c1O [2,6-Di-tert-butylphenol]",–,1.12,1.01,1.3,1.72
CNCc1ccc(NC(=O)c2c[nH]c3c2C(=O)CCC3)cc1,–,1.24,1.06,1.69,0.318
CCCN(CCC)c1c([N+](=O)[O-])cc(C(F)(F)F)c(N)c1[N+](=O)[O-] [Prodiamine],1.16,1.47,1.2,1.2,1.29

Compound,Wnt reporter firefly/Renilla luciferase ratio (concentration: 0.01 uM),Wnt reporter firefly/Renilla luciferase ratio (concentration: 0.1 uM),Wnt reporter firefly/Renilla luciferase ratio (concentration: 1 uM),Wnt reporter firefly/Renilla luciferase ratio (concentration: 10 uM),Wnt reporter firefly/Renilla luciferase ratio (concentration: 100 uM)
CC(=O)[C@@]1(O)CC[C@H]2[C@@H]3CCC4=CC(=O)CC[C@]4(C)[C@H]3CC[C@@]21C [17alpha-Hydroxyprogesterone],–,1.06,1.02,1.03,0.475
CC(=O)OC1C(=O)C2(C)C(O)CC3OCC3(OC(C)=O)C2C(OC(=O)c2ccccc2)C2(O)CC(OC(=O)C(O)C(NC(=O)c3ccccc3)c3ccccc3)C(C)=C1C2(C)C (stereo not given) [Taxol],1.29,0.822,0.575,0.409,1.98
Sc1nc2ccccc2s1 [2-Mercaptobenzothiazole],–,1.39,1.62,1.3,1.69
CN(C)C(=O)NC1(c2ccccc2)CCN(CCC[C@@]2(c3ccc(Cl)c(Cl)c3)CCCN(C(=O)c3ccccc3)C2)CC1,–,1.08,0.903,0.985,–
C[C@@H](Oc1ccc(CNC(=O)c2cccnc2Oc2ccc3c(c2)OCO3)c(F)c1)C(=O)O,–,1.14,1.12,1.13,1.33
Nc1nc(=O)c2nc(CNc3ccc(C(=O)N[C@@H](CCC(=O)O)C(=O)O)cc3)cnc2[nH]1 [Folic acid],–,1.38,1.01,0.97,1.26
CN1C(=O)N(c2ccccc2Br)Cc2cnc(Nc3ccc4c(c3)OCC(CO)O4)nc21 (stereo not given),–,0.694,0.73,1.19,–
"Oc1ccc(C(c2ccc(O)cc2)C(Cl)(Cl)Cl)cc1 [2,2-Bis(4-hydroxyphenyl)-1,1,1-trichloroethane]",1.02,1.3,0.957,0.541,–
Cl.Clc1cc(Cl)c2c(c1)N=C1CCCCCN1C2,–,0.996,1.26,1.13,0.303
Nc1nc2nc[nH]c2c(=S)[nH]1 [6-Thioguanine],–,1.31,1.03,–,–
N#C[C@@H]1CC(F)(F)CN1C(=O)CNC1CC2CCC(C1)N2c1ncccn1 (stereo not given in full),–,0.985,0.923,0.937,0.82
C=CCc1ccc(O)c(OC)c1 [Eugenol],–,1.02,1.13,1.19,1.55
CN1CCC(c2c(O)cc(O)c3c(=O)cc(-c4ccccc4Cl)oc23)C(O)C1 (stereo not given) [Flavopiridol],1.17,2,–,–,–
O=C(O)c1cccnc1 [Nicotinic acid],–,1.02,1.17,0.874,1.27
CCCCC(CC)COC(=O)CCCCCCCC(=O)OCC(CC)CCCC (stereo not given) [Bis(2-ethylhexyl) nonanedioate],–,1.04,0.979,1.33,1.24
"Cc1ccc(N(C)C)cc1 [N,N,4-Trimethylaniline]",–,1.08,1.2,1.06,0.933
CCCCCCCCOc1ccc(C(=O)c2ccccc2)c(O)c1 [Octabenzone],–,1.12,1.08,0.916,1.2
